GLS inhibitor: qHTS for Inhibitors of Glutaminase (GLS). GLS enzymatic activity, qHTS titration. Glutaminase kidney isoform, mitochondrial (Homo sapiens), O94925. AID 624170, 2012. actives 0.21% (n = 410,000). Potency, µM (series often up to 45.5 µM), inactives show at the highest dose activity change, negative = inhibition, hits mostly inhibitors; also: potency is read from the fitted curve at half-maximal effect; % is scaled to controls: 0 for no effect and ±100 for the full control effect
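hKGA in 45 mM KH2PO4 (pH 8.2), 0.02% Tween-20 with compound, then 1mM L-Glutamine (stock as added) plus glutamate oxidase/HRP/Amplex red coupling mix. Fluorescence read initially and after 30 min at RT; signal change reflects glutamate formation.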
IDH1 R132H inh: qHTS for Inhibitors of mutant isocitrate dehydrogenase 1 (IDH1): qHTS; IDH1-R132H enzyme, NADPH consumption, diaphorase/resazurin fluorescence; Potency, µM (series often up to 76.6 µM), for the others: at the highest dose activity change, negative = inhibition, actives largely listed as inhibitors; actives 0.093% (n = 390,000); AID 602179, 2012; also: potency is read from the fitted curve at half-maximal effect; % is scaled to controls: 0 for no effect and ±100 for the full control effect; nearly all actives have a fitted effect of over 65% in size
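IDH1-R132H (0.5 ug/mL) preincubated 30 min with compound, then NADPH (0.016 mM) and alpha-KG (2 mM) added; 80 min at RT, pH 7.5. Remaining NADPH coupled via diaphorase/resazurin to fluorescence (540/590 nm); concentration-response curves normalized to no-enzyme control.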
rTrxR1 inhibitor: qHTS Assay for Inhibitors of Mammalian Selenoprotein Thioredoxin Reductase 1 (TrxR1): qHTS | Potency, µM (series often up to 114 µM), for inactives: top-dose activity change, negative = inhibition, most hits filed as inhibitors | actives 1% (n = 390,000) | recombinant rTrxR1, NADPH fluorescence consumption, selenite substrate | AID 588453, 2011; also: potency is read from the fitted curve at half-maximal effect; % is scaled to controls: 0 for no effect and ±100 for the full control effect; nearly all actives have a fitted effect of over 65% in size
Target sequence (O89049 whole entry, looked up): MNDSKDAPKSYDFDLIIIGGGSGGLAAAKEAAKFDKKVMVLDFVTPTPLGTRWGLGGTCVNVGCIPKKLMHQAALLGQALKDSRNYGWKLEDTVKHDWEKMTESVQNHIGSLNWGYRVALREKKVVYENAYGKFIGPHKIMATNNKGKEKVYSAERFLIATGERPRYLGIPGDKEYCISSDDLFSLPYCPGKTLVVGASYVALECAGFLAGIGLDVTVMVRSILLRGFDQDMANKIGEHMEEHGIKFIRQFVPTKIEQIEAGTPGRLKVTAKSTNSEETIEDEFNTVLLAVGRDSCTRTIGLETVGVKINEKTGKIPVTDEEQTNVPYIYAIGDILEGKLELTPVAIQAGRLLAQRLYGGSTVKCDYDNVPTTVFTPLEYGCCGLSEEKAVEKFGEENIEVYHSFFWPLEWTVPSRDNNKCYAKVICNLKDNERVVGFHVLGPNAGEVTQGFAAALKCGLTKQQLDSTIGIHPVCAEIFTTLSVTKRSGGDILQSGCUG
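Rat TrxR1 (90 nM in the dispensed reagent) was pre-reduced with 400 uM NADPH for 5 min at room temperature, then incubated with compound for 15 min. After 400 uM selenite was added, NADPH fluorescence (Ex 340/Em 450 nm) was followed for 8 min.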
TrxR1 substrate: qHTS Assay for Substrates of Mammalian Selenoprotein Thioredoxin Reductase 1 (TrxR1): qHTS | Thioredoxin reductase 1, cytoplasmic (Rattus norvegicus), O89049 | purified TrxR1 substrate turnover, NADPH consumption readout | Potency, µM (highest dose often 114 µM), without a hit: top-dose activity change, negative = substrate turnover | actives 0.01% (n = 390,000) | AID 588456, 2011; also: potency is read from the fitted curve at half-maximal effect; % is scaled to controls: 0 for no effect and ±100 for the full control effect; nearly all actives have a fitted effect of over 50% in size
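Rat TrxR1, dispensed at 90 nM, was prereduced with 400 uM NADPH (final) for 5 min at ~22 deg C, then incubated with compound 15 min before 400 uM selenite. A first-read NADPH fluorescence drop versus no-compound background flagged substrates.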
Resorufin autofl: qHTS for Inhibitors of mutant isocitrate dehydrogenase 1 (IDH1): Cherrypicks Autofluorescence Interference; Resorufin detection reagent fluorescence interference, cell-free; 750 tested, under 10 active; shares compounds with IDH1 R132H inh; inhibition of signal, % at 51.2 µM;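 also: 0% = wells with normal resorufin and full inhibition = wells lacking resorufin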
IDH1 WT: qHTS for Inhibitors of mutant isocitrate dehydrogenase 1 (IDH1): Cherrypicks in WT IDH1. WT IDH1 enzyme, NADPH diaphorase/resazurin fluorescence. actives 9% (n = 750). shares compounds with IDH1 R132H inh. Potency, µM (titrated, usually from 115 µM), for the others: at the top dose activity change, negative = inhibition, usual class: inhibitors;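 also: potency is read from the fitted curve at half-maximal effect; 0% = full WT IDH1 enzyme control and full inhibition = no enzyme wells; nearly all actives have a fitted effect of over 55% in size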
mIDH1 confirm: qHTS for Inhibitors of mutant isocitrate dehydrogenase 1 (IDH1): Confirmation of Cherrypicks; actives 83% (n = 750); IDH1 R132H enzyme, NADPH diaphorase/resazurin fluorescence; Potency, µM (doses to about 76.6 µM), without a hit: at the top dose activity change, negative = inhibition, actives largely listed as inhibitors; shares compounds with IDH1 R132H inh; AID 624002, 2012; also: potency is read from the fitted curve at half-maximal effect; nearly all actives have a fitted effect of over 50% in size
* hit, by the source's call; [ ] = remark or other dose. An excerpt weighted towards active compounds, which were near 1.2% of everything screened. Calls follow the shape of the dose curve; as a rule, active = well fitted curve in the direction sought with a large enough effect; inconclusive = small, poorly fitted or top-dose-only effect, or another doubt; inactive = no such curve, though single readings can be large; an effect the other way counts as inactive or inconclusive.

What do the screens show for `Cc1ccc(-c2nc(CS(=O)CC(=O)N3CCN(c4ccccc4)CC3)c(C)o2)cc1` (stereo not drawn)?
GLS inhibitor: -7.7%; IDH1 R132H inh: 2.9%; rTrxR1 inhibitor: -9.4%; TrxR1 substrate: -1.2%

What do the screens show for `Cc1ccc2c(c1)/C(=N/N1C(=O)c3ccccc3C1=O)C(=O)N2`?
GLS inhibitor: -9.0%; IDH1 R132H inh: 46.5µM*; rTrxR1 inhibitor: -7.7%; TrxR1 substrate: -5.0%; Resorufin autofl: 1.1; IDH1 WT: 5.6%; mIDH1 confirm: 7.94µM*

How did CC(C)CNc1ncnc2c1sc1nc(N3CCOCC3)c3c(c12)CC(C)(C)OC3 do in these assays?
GLS inhibitor: -1.5%; IDH1 R132H inh: -0.1%; rTrxR1 inhibitor: -10.4%; TrxR1 substrate: 2.8%

How did N#CC(C#N)=C1C(=O)N(CCN2CCOCC2)c2ccccc21 do in these assays?
GLS inhibitor: 0.0%; IDH1 R132H inh: inconclusive; rTrxR1 inhibitor: -60.5%; TrxR1 substrate: -3.7%[57.1 µM]; Resorufin autofl: 4.5; IDH1 WT: 16.7%; mIDH1 confirm: 44.7µM*

Results for CC(=O)SC1CC(=O)N(c2ccc(C(C)(C)C)cc2)C1=O (stereo not drawn) ?
GLS inhibitor: 1.8%; IDH1 R132H inh: inconclusive; rTrxR1 inhibitor: 19.3%[57.1 µM]; TrxR1 substrate: 11.6%[57.1 µM]; Resorufin autofl: 3.4; IDH1 WT: 2.4%; mIDH1 confirm: 22.4µM*

Results for C#CCN(C[C@H]1[C@H](OC(=O)NCc2ccc(OC)c(OC)c2)[C@H](OC(=O)NCc2ccc(OC)c(OC)c2)C[C@@H](C(=O)OC)[C@H]1C(=O)OC)S(=O)(=O)c1ccc(C)cc1 ?
GLS inhibitor: -2.4%; IDH1 R132H inh: 13.6%

Results for CC1(C(=O)Nc2ccc(Cl)c(C(F)(F)F)c2)Cc2c(-c3ccc(C(N)=O)cc3)ccnc2O1 (stereo not drawn) ?
GLS inhibitor: -15.8%

How did CCOc1cc(/C=C(\C#N)C(=O)Nc2cccc(C(=O)O)c2)cc(Br)c1OC(=O)c1ccc(OC)cc1 do in these assays?
GLS inhibitor: 4.4%; IDH1 R132H inh: 52.1µM*; rTrxR1 inhibitor: -7.6%; TrxR1 substrate: -8.9%; Resorufin autofl: 8.3; IDH1 WT: 70.8µM*; mIDH1 confirm: 31.6µM*

How did Cc1cc(C(=O)CN2C(=O)C(=O)N(Cc3ccco3)C2=O)c(C)n1CCc1ccc(F)cc1 do in these assays?
GLS inhibitor: 0.2%; IDH1 R132H inh: -7.4%; rTrxR1 inhibitor: 18.8%; TrxR1 substrate: 1.8%

What do the screens show for `CC(C)(C)n1ncc2c(=O)n(Cc3cccc(C#N)c3)cnc21`?
rTrxR1 inhibitor: 10.0%; TrxR1 substrate: -5.2%

How did Cc1cccc(C)c1NC(=O)c1ccc2nc(CCc3ccccc3)oc2c1 do in these assays?
GLS inhibitor: 2.0%; IDH1 R132H inh: 11.2%; rTrxR1 inhibitor: 31.3%[57.1 µM]; TrxR1 substrate: 4.4%[57.1 µM]

Results for CCOC(=O)c1ccc(N2C(=O)c3n[nH]c(C)c3C2c2ccccc2OC)cc1 (stereo not drawn) ?
GLS inhibitor: 0.8%; IDH1 R132H inh: inconclusive; rTrxR1 inhibitor: 11.8%; TrxR1 substrate: -7.0%; Resorufin autofl: -5.5; IDH1 WT: -2.1%; mIDH1 confirm: 35.5µM*

How did C=C1CC2C(CCC3(C)C2CCC3(O)C(C)=O)C2(C)CCC(=O)C=C12 (stereo not drawn) do in these assays?
GLS inhibitor: -7.3%; IDH1 R132H inh: 22.4µM*; rTrxR1 inhibitor: -4.0%[57.1 µM]; TrxR1 substrate: 11.0%[57.1 µM]; Resorufin autofl: 1.6; IDH1 WT: 35.5µM*; mIDH1 confirm: 11.2µM*

How did NC(=O)c1ccc2[nH]ccc2c1 do in these assays?
rTrxR1 inhibitor: -8.8%[57.1 µM]; TrxR1 substrate: 4.2%[57.1 µM]

Results for NS(=O)(=O)c1ccc(NC(=S)NC2CCCC2)cc1 ?
GLS inhibitor: 0.7%; IDH1 R132H inh: -1.0%; rTrxR1 inhibitor: 6.8%; TrxR1 substrate: 4.0%

How did O=c1c(/C=N/Nc2ccccc2)c(Sc2nnnn2-c2ccccc2)nc2ccccn12 do in these assays?
GLS inhibitor: 7.5%; IDH1 R132H inh: -1.1%; rTrxR1 inhibitor: inconclusive; TrxR1 substrate: 2.9%[57.1 µM]

Results for Cc1ccc(-c2nc3cc(Cl)ccc3o2)cc1NC(=O)COc1ccccc1C ?
rTrxR1 inhibitor: 4.4%; TrxR1 substrate: 0.7%

Results for Cc1ccc(NC2=CC(=O)C(=O)c3ccccc32)cc1 ?
GLS inhibitor: 9.7%; IDH1 R132H inh: 11.8%; rTrxR1 inhibitor: -1.2%[57.1 µM]; TrxR1 substrate: 0.7%[57.1 µM]

What do the screens show for `CCN(c1cccc(C)c1)S(=O)(=O)c1cc2c(cc1C)n(C)c(=O)c(=O)n2C`?
GLS inhibitor: -0.3%; IDH1 R132H inh: -6.3%; rTrxR1 inhibitor: 12.6%; TrxR1 substrate: 0.3%

Results for COc1cc(SC#N)ccc1N=Cc1c(C)[nH]n(-c2ccc(C)cc2C)c1=O ?
GLS inhibitor: 10.6%; IDH1 R132H inh: 41.4µM*; rTrxR1 inhibitor: -1.1%; TrxR1 substrate: -6.7%; Resorufin autofl: 2.0; IDH1 WT: 14.0%; mIDH1 confirm: 15.8µM*

Assay outcomes as filed in PubChem.
